Growth data for 14 molecules are collected here from PubChem BioAssay (NCI).

“And” between values parts separate entries of the source, which are not always exact repeats. Identical values can stand only once. This is part of a sample that, as a whole, favours compounds with a hit. Of some 83,000 tested, about 20% had one in any assay.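 Testing used 96-well plates and a 48-hour single-concentration exposure. Example: -40 means 40% of the starting cells died.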 The source made the active and inactive calls. The calls were made as follows: active = growth percent below 10; inactive = the rest.

Some test systems named below: NCI-H23 lung; NCI-H226 lung; NCI-H322M lung; HOP-62 NSCLC; NCI-H460 lung; HOP-92 NSCLC; NCI-H522 lung; A549/ATCC NSCLC; 786-0 renal; COLO 205 colon.
Holding throughout (assay): NCI-60 one-dose screen, 48 h (100 = growth as untreated, 0 = no growth, -100 = all killed)
What all share (details): 10 µM unless noted

For `OC(CSc1ccccc1)CN1CCN(c2cccc(Cl)c2)CC1` (centres undefined), the growth with NCI-H23 lung was 104% (inactive) and 96.6% (inactive); in the assay on NCI-H226 lung, 91.4% (inactive) and 89.5% (inactive); in the assay with NCI-H322M lung, 108% (inactive) and 102% (inactive); with HOP-62 NSCLC, 107% (inactive) and 102% (inactive); in the assay on NCI-H460 lung, 114% (inactive) and 109% (inactive); with HOP-92 NSCLC it was 82% (inactive) and 83.2% (inactive). For the same molecule, the growth in the assay with NCI-H522 lung is 104% (inactive) and 83.7% (inactive); in the assay on A549/ATCC NSCLC, 101% (inactive) and 98.4% (inactive); in the assay with 786-0 renal, 94.8% (inactive) and 105% (inactive); in the assay with COLO 205 colon, 105% (inactive) and 99.9% (inactive).

With `Cc1n[nH]c(=O)n(/N=C\c2c[nH]c3ccccc23)c1=O`, the growth was 102% (inactive) in the assay with NCI-H23 lung; 103% (inactive) in the assay with NCI-H226 lung; 94.2% (inactive) with NCI-H322M lung; 96.1% (inactive) with HOP-62 NSCLC; 107% (inactive) in the assay on NCI-H460 lung; 84.2% (inactive) in the assay on HOP-92 NSCLC. Moreover, the growth in the assay on NCI-H522 lung was 94.1% (inactive); with A549/ATCC NSCLC it was 93.1% (inactive); in the assay with 786-0 renal it was 123% (inactive); in the assay on COLO 205 colon, 104% (inactive).

As for `CC[N+](CC)(CC(=O)Nc1c(C)cccc1C)Cc1ccccc1`, the growth in the assay on NCI-H23 lung is 85.4% (inactive) and 99.4% (inactive); in the assay on NCI-H226 lung it was 87% (inactive) and 97.8% (inactive); in the assay on NCI-H322M lung, 110% (inactive) and 93.8% (inactive); in the assay with HOP-62 NSCLC, 85.2% (inactive) and 93.2% (inactive); in the assay with NCI-H460 lung, 100% (inactive) and 101% (inactive); with HOP-92 NSCLC it was 112% (inactive) and 90.7% (inactive). For the same molecule, the growth was 92% (inactive) in the assay on NCI-H522 lung; 106% (inactive) and 98.5% (inactive) in the assay on A549/ATCC NSCLC; 103% (inactive) with 786-0 renal; 103% (inactive) in the assay with COLO 205 colon.

For the molecule `CN(C)CCCN1c2ccccc2Sc2ccc(Cl)cc21`, the growth with NCI-H23 lung is 90.4% (inactive) and 112% (inactive) and 111% (inactive); with NCI-H226 lung, 106% (inactive) and 97.5% (inactive) and 92.1% (inactive); in the assay with NCI-H322M lung, 77.4% (inactive) and 105% (inactive) and 71% (inactive); with HOP-62 NSCLC, 77.1% (inactive) and 107% (inactive) and 95.2% (inactive); in the assay with NCI-H460 lung, 101% (inactive) and 105% (inactive) and 100% (inactive); in the assay on HOP-92 NSCLC, 47.1% (inactive) and 99.2% (inactive). Further, the growth in the assay on NCI-H522 lung was 72.3% (inactive) and 97.6% (inactive); with A549/ATCC NSCLC, 103% (inactive) and 94.4% (inactive); in the assay with 786-0 renal it was 68% (inactive) and 106% (inactive) and 81.9% (inactive); in the assay with COLO 205 colon, 50.5% (inactive) and 102% (inactive) and 67.9% (inactive).

For the molecule `CC(O)(CC(=O)CC(=O)c1ccccc1)c1ccccc1` (centres undefined), the growth with NCI-H23 lung was 102% (inactive) and 87.4% (inactive); in the assay on NCI-H226 lung, 93.9% (inactive) and 86% (inactive); with NCI-H322M lung, 116% (inactive) and 105% (inactive); in the assay with HOP-62 NSCLC, 106% (inactive) and 99.2% (inactive); in the assay with NCI-H460 lung it was 94.2% (inactive) and 101% (inactive); in the assay with HOP-92 NSCLC, 100% (inactive) and 94.7% (inactive). In addition, the growth was 90.9% (inactive) and 96.4% (inactive) with NCI-H522 lung; 103% (inactive) and 97.4% (inactive) with A549/ATCC NSCLC; 101% (inactive) and 106% (inactive) in the assay with 786-0 renal; 127% (inactive) in the assay with COLO 205 colon.

Consider `NC(=S)N/N=C(\c1ccc(Br)cc1)C1CC1`, for which the growth is 94.2% (inactive) and 87.9% (inactive) with NCI-H23 lung; 96.7% (inactive) and 87.6% (inactive) with NCI-H226 lung; 101% (inactive) and 83.7% (inactive) in the assay on NCI-H322M lung; 96.4% (inactive) and 87% (inactive) in the assay with HOP-62 NSCLC; 104% (inactive) and 102% (inactive) in the assay on NCI-H460 lung; 83.2% (inactive) and 92.7% (inactive) in the assay with HOP-92 NSCLC. In addition, the growth was 98.9% (inactive) in the assay on NCI-H522 lung; 103% (inactive) in the assay with A549/ATCC NSCLC; 113% (inactive) and 106% (inactive) in the assay with 786-0 renal; 98.4% (inactive) and 94.5% (inactive) with COLO 205 colon.

For `O=C(O)CN(CCN(CC(=O)O)CC(=O)O)CCN(CC(=O)O)CC(=O)O`, the growth in the assay with NCI-H23 lung is -19% (active) and 104% (inactive) and 110% (inactive); in the assay with NCI-H226 lung, 15.7% (inactive) and 98.6% (inactive) and 90.3% (inactive); in the assay on NCI-H322M lung, -3.44% (active) and 107% (inactive) and 116% (inactive); in the assay with HOP-62 NSCLC, -75.5% (active) and 97.4% (inactive) and 99.5% (inactive); in the assay with NCI-H460 lung, -51.4% (active) and 119% (inactive); in the assay on HOP-92 NSCLC, 103% (inactive) and 102% (inactive). In addition, the growth is -27.9% (active) and 107% (inactive) and 88.5% (inactive) with NCI-H522 lung; -85.5% (active) and 106% (inactive) and 98.9% (inactive) with A549/ATCC NSCLC; -20.3% (active) and 102% (inactive) and 105% (inactive) in the assay with 786-0 renal; 23% (inactive) and 91.5% (inactive) and 104% (inactive) in the assay with COLO 205 colon.

Take `C/C(=N\NC(=O)c1ccncc1)c1ccccc1O`: the growth in the assay on NCI-H23 lung was 42.5% (inactive) and 30.4% (inactive); in the assay with NCI-H226 lung, 54.5% (inactive) and 58.8% (inactive); in the assay with NCI-H322M lung, 30.3% (inactive) and 20.7% (inactive); with HOP-62 NSCLC it was 34.3% (inactive) and 33.7% (inactive); in the assay on NCI-H460 lung, 19.3% (inactive) and 14% (inactive); in the assay on HOP-92 NSCLC it was 44.5% (inactive) and 36.7% (inactive). The growth in the assay on NCI-H522 lung was 8.84% (active); in the assay on A549/ATCC NSCLC, 36.4% (inactive) and 40% (inactive); with 786-0 renal, 31.4% (inactive) and 22.6% (inactive); in the assay with COLO 205 colon it was 13.9% (inactive) and 8.85% (active).

As to `CC1CCCC(=O)O1` (centres undefined), the growth is 104% (inactive) and 97.1% (inactive) in the assay on NCI-H23 lung; 93.3% (inactive) and 101% (inactive) in the assay with NCI-H226 lung; 106% (inactive) with NCI-H322M lung; 94.3% (inactive) and 96.5% (inactive) in the assay with HOP-62 NSCLC; 104% (inactive) and 112% (inactive) with NCI-H460 lung; 91.8% (inactive) in the assay on HOP-92 NSCLC. Also, the growth with NCI-H522 lung was 86.3% (inactive) and 104% (inactive); with A549/ATCC NSCLC, 108% (inactive) and 97.9% (inactive); in the assay on 786-0 renal, 92.6% (inactive) and 93.3% (inactive); in the assay with COLO 205 colon, 107% (inactive) and 122% (inactive).

With `S=C(S)N1CCCC1`, the growth in the assay with NCI-H23 lung was 108% (inactive) and 102% (inactive); in the assay with NCI-H226 lung, 108% (inactive) and 111% (inactive); in the assay on NCI-H322M lung, 107% (inactive) and 97.7% (inactive); in the assay with HOP-62 NSCLC, 124% (inactive) and 100% (inactive); with NCI-H460 lung it was 62.2% (inactive); in the assay on HOP-92 NSCLC, 91.9% (inactive) and 88% (inactive). Moreover, the growth was 8.09% (active) and -11.7% (active) in the assay with NCI-H522 lung; 70.6% (inactive) and 58.4% (inactive) with A549/ATCC NSCLC; 103% (inactive) and 106% (inactive) with 786-0 renal; 60.7% (inactive) and 49.9% (inactive) with COLO 205 colon.

Take `O=C(Nc1cccc(Cl)c1)c1cc2ccccc2cc1O`: the growth was 4.9% (active) and 9.55% (active) with NCI-H23 lung; 45.8% (inactive) and 40.6% (inactive) with NCI-H226 lung; 15% (inactive) and -3.24% (active) in the assay on NCI-H322M lung; 37.7% (inactive) and 15.1% (inactive) with HOP-62 NSCLC; 5.98% (active) and 5.93% (active) in the assay on NCI-H460 lung; -30.8% (active) and -32.5% (active) in the assay on HOP-92 NSCLC. The growth in the assay with NCI-H522 lung is 1.12% (active) and 2.91% (active); with A549/ATCC NSCLC it was 20.7% (inactive) and 9.25% (active); with 786-0 renal it was 53.6% (inactive) and 17.3% (inactive); in the assay with COLO 205 colon, 104% (inactive) and 42.6% (inactive).

Turning to `O=[N+]([O-])c1ccc(/C=N\NC(=S)Nc2ccc(F)cc2)cc1`, the growth was 101% (inactive) and 88.3% (inactive) in the assay with NCI-H23 lung; 105% (inactive) and 91.1% (inactive) in the assay with NCI-H226 lung; 86.6% (inactive) and 97.9% (inactive) in the assay with NCI-H322M lung; 105% (inactive) and 94.6% (inactive) with HOP-62 NSCLC; 95.3% (inactive) and 87% (inactive) in the assay with NCI-H460 lung; 107% (inactive) and 75.7% (inactive) in the assay with HOP-92 NSCLC. In addition, the growth with NCI-H522 lung was 95% (inactive) and 104% (inactive); in the assay on A549/ATCC NSCLC it was 82.1% (inactive) and 90.9% (inactive); in the assay on 786-0 renal it was 105% (inactive) and 98.5% (inactive); in the assay on COLO 205 colon, 104% (inactive) and 103% (inactive).

In the case of `CC1=C(/C=C/C(C)=C/C=C/C(C)=C/C(=O)O)C(C)(C)CCC1`, the growth with NCI-H23 lung is 86.6% (inactive) and 96.1% (inactive) and 98.3% (inactive); with NCI-H226 lung, 93% (inactive) and 92.1% (inactive) and 88.2% (inactive); in the assay on NCI-H322M lung it was 94.2% (inactive) and 101% (inactive); in the assay with HOP-62 NSCLC it was 73% (inactive) and 75.4% (inactive); in the assay on NCI-H460 lung, 91.2% (inactive) and 91.7% (inactive) and 90.6% (inactive); in the assay on HOP-92 NSCLC, 66.8% (inactive) and 77% (inactive) and 26.4% (inactive). Further, the growth in the assay with NCI-H522 lung is 64.8% (inactive) and 79.3% (inactive); in the assay on A549/ATCC NSCLC it was 73.4% (inactive) and 88.2% (inactive) and 80.3% (inactive); with 786-0 renal it was 96.6% (inactive) and 85.6% (inactive) and 102% (inactive); in the assay on COLO 205 colon it was 108% (inactive) and 93.2% (inactive) and 145% (inactive).

With `C=C1C(=O)O[C@H]2[C@H]1CC/C(COC(=O)NC1CCC(O)CC1)=C\CC[C@@]1(C)O[C@@H]21` (some centres undefined), the growth is 58.3% (inactive) and 50.6% (inactive) in the assay on NCI-H23 lung; 85.5% (inactive) and 95% (inactive) in the assay on NCI-H226 lung; 105% (inactive) and 98.6% (inactive) with NCI-H322M lung; 97% (inactive) and 97.4% (inactive) with HOP-62 NSCLC; 100% (inactive) and 96.7% (inactive) with NCI-H460 lung; 71.6% (inactive) and 54.6% (inactive) in the assay with HOP-92 NSCLC. Moreover, the growth with A549/ATCC NSCLC is 91.7% (inactive) and 87.8% (inactive); in the assay on 786-0 renal it was 103% (inactive) and 99.6% (inactive); in the assay on COLO 205 colon, 44.9% (inactive) and 41.7% (inactive).
